From PubChem BioAssay
Hits are enriched below; roughly 6.8% of the tested compounds scored in any of these assays.
C diff growth: blocks growth of Clostridium difficile. Clostridium difficile clinical isolate growth, OD600, 24 h; active compounds read low. growth activity, negative = inhibition, % at 16 µg/mL (by protocol). 86,000 tested, 0.25% active. AID 1259249;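 active = mean growth activity at or below -80% and every replicate also at or below -80%; inconclusive = mean at or below -80% but some replicate above -80%; inactive = mean growth activity above -80%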;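 note: 0% = DMSO wells and -100% = levofloxacin 16 µg/mL wells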
T cruzi growth-1: blocks T. cruzi growth in NIH3T3 culture. T. cruzi beta-gal in NIH3T3, GalScreen luminescence, 90 h. inhibition, % at 8.34 µM. 77,000 tested, 5.9% active;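 active = mean inhibition above about 93%, with at least 55% of replicates each passing it, limit read from the data, passing the limit was not always enough; inconclusive = only one of those two conditions holds; inactive = neither condition holds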
Pf Dd2 growth: blocks growth of Plasmodium falciparum Dd2 parasites; activity change, % at 10 µM; AID 1159554; 94,000 tested, 2.3% active; P. falciparum Dd2 growth, SYBR Green, 72 h; active compounds read low; in the data active = activity change below about -80%; inconclusive = no clear call, values can overlap the other calls
T cruzi growth-2: blocks T. cruzi growth in NIH3T3 host cells; shares compounds with T cruzi growth-1; T. cruzi beta-gal in NIH3T3, GalScreen luminescence, 90 h; inhibition, % at 8.35 µM; 5,600 tested, 72% active; AID 651739;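 active = mean replicate inhibition above about 95% and at least 55% of replicates individually reaching it, limit read from the data; inconclusive = only one of the two criteria is met; inactive = neither criterion is met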
T cruzi growth-3: inhibitors of T. cruzi proliferation; shares compounds with T cruzi growth-1; AID 651740; 5,600 tested, 21% active; inhibition, % at 2.09 µM; T. cruzi beta-gal in NIH3T3, GalScreen luminescence, 90 h;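 active = mean inhibition above about 95%, with at least 55% of replicates also reaching it, limit read from the data; inconclusive = meets just one of the two conditions; inactive = meets neither condition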;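 note: plate controls were neutral control median for no effect and positive control median for full effect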
NIH3T3 tox: cytotoxicity in mouse NIH/3T3 fibroblasts; cytotoxicity (signal decrease), % at 8.35 µM; NIH/3T3 viability, CellTiter-Glo ATP luminescence, 90 h; 5,600 tested, 14% active; shares compounds with T cruzi growth-1;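 active = mean signal decrease across replicates above about 35% based on untreated-well scatter, with enough replicates individually passing, limit read from the data; inconclusive = no rule stated though some were filed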;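 note: 0% = median of neutral control wells and 100% = median of positive control wells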
NIH3T3 tox 2: NIH/3T3 (mouse) viability loss | inhibition, % at 24.9 µM | NIH/3T3 viability, CellTiter-Glo ATP luminescence, 90 h | AID 651744 | 5,600 tested, 56% active | shares compounds with T cruzi growth-1;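 active = mean loss of cell viability signal at or above a set limit, and enough replicates individually reaching it; inconclusive = meets only the mean limit or only the replicate share; inactive = meets neither condition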;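 note: 0% = median of neutral control wells and 100% = median of positive control wells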
Starred values were filed as active, the others as inactive; u = inconclusive; x = no result shown.

SMILES	C diff growth	T cruzi growth-1	Pf Dd2 growth	others
CC(C)CC#Cc1ccc2c(c1)O[C@@H](CN(C)C(=O)Nc1ccccc1)[C@@H](C)CN([C@@H](C)CO)S2(=O)=O	-10.0	127.3*	-59.4	T cruzi growth-2=111.5*;T cruzi growth-3=105.2*;NIH3T3 tox=-0.9;NIH3T3 tox 2=103.5*
COc1ccc(S(=O)(=O)Nc2ccc3c(c2)C(=O)N([C@@H](C)CO)C[C@@H](C)[C@H](CN(C)Cc2ccc(C(=O)Nc4ccccc4N)cc2)OCCCC[C@@H](C)O3)cc1	0.5	62.4	u
CO[C@@H]1CN(C)C(=O)c2ccc(NC(=O)C3CC3)cc2OC[C@@H](C)N(CC2CCCC2)C[C@H]1C	-1.4	x	-20.8
COc1cccc(C#Cc2ccc([C@H]3[C@@H](C#N)N(C(=O)c4ccccn4)[C@@H]3CO)cc2)c1	-5.2	89.9	-66.3
C[C@@H]1CN([C@H](C)CO)C(=O)c2cc(C#CCC3CCCC3)cnc2O[C@H]1CN(C)C(=O)CN(C)C	-1.9	x	-74.6
COc1ccccc1S(=O)(=O)N(C)C[C@@H]1Oc2cc(/C=C/c3ccccc3)ccc2S(=O)(=O)N([C@H](C)CO)C[C@H]1C	8.1	123.8*	u	T cruzi growth-2=104.8*;T cruzi growth-3=103.4*;NIH3T3 tox=63.2*;NIH3T3 tox 2=70.8*
CNC[C@@H]1Oc2c(NC(=O)Nc3c(C)noc3C)cccc2C(=O)N([C@@H](C)CO)C[C@@H]1C	-3.7	-51.8	37.3
Cc1ccc(S(=O)(=O)Nc2ccc3c(c2)CC(=O)N([C@@H](C)CO)C[C@@H](C)[C@H](CN(C)S(=O)(=O)c2cn(C)cn2)O3)cc1	-3.2	7.1	-1.8
O=C(N[C@H]1CC[C@@H](CCNC(=O)c2ccccc2F)O[C@H]1CO)c1ccc2c(c1)OCO2	-1.0	x	-5.6
C[C@@H]1CN([C@H](C)CO)S(=O)(=O)c2ccc(-c3ccc(F)cc3)cc2O[C@H]1CN(C)C(=O)C1CCCCC1	11.8	53.4	-73.0
COc1ccc(C#Cc2ccc([C@H]3[C@H](CO)N4CCCCN(Cc5ccncc5)C[C@@H]34)cc2)cc1	-9.8	89.6*	-58.2	T cruzi growth-2=108.6*;T cruzi growth-3=85.3;NIH3T3 tox=49.5*;NIH3T3 tox 2=105.0*
COc1ccccc1C#Cc1ccc2c(c1)[C@H]1[C@H](CCN1S(=O)(=O)c1ccccc1)[C@H](CO)N2	-2.5	89.0	-66.5
COc1ccc2c3c(n(C)c2c1)[C@H](CO)N(C)CC31CN(C(=O)Nc2cccc(F)c2)C1	2.4	x	-20.2
CN(C)C(=O)c1ccc(-c2ccc3c(c2)[C@H]2[C@H](CCN2C(=O)C2CCOCC2)[C@H](CO)N3C)cc1	-0.1	86.4	9.2
C[C@@H]1CCCCO[C@H](CN(C)S(=O)(=O)c2ccc(Cl)cc2)[C@H](C)CN([C@@H](C)CO)C(=O)c2cc(NS(=O)(=O)c3ccc(Cl)cc3)ccc2O1	0.8	88.9	-46.4
C[C@H](CO)N1C[C@H](C)[C@@H](CN(C)C(=O)Cc2ccncc2)Oc2cc(C#CC3CC3)ccc2S1(=O)=O	-0.7	97.5*	-15.7	T cruzi growth-2=101.9*;T cruzi growth-3=57.9;NIH3T3 tox=5.8;NIH3T3 tox 2=8.5
OC[C@@H]1[C@H](c2ccc(C#Cc3ccccc3)cc2)[C@H]2CN(CC3CCOCC3)CCCCN12	-5.3	117.3*	-53.7	T cruzi growth-2=99.7*;T cruzi growth-3=88.3;NIH3T3 tox=23.0;NIH3T3 tox 2=104.6*
O=C(C[C@@H]1C=C[C@H](NC(=O)Nc2cc(F)ccc2F)[C@@H](CO)O1)Nc1ccccc1	x	-3.9	25.1
Cc1ccc(-c2ccc3c(c2)O[C@@H](CN(C)S(C)(=O)=O)[C@H](C)CN([C@@H](C)CO)S3(=O)=O)cc1	-9.3	90.7	-68.5
CO[C@H]1CN(C)C(=O)c2ccc(NC(C)=O)cc2OC[C@H](C)N(Cc2cccnc2)C[C@@H]1C	x	-0.5	x
COc1ccc(S(=O)(=O)N2CCCCN3[C@H](CO)[C@@H](c4ccc(C5=CCCC5)cc4)[C@@H]3C2)cc1	-4.7	78.4	8.4
